According to PubChem BioAssay (NCI):
Compounds without any hit were thinned out: in the full panel of roughly 83,000, 20% have a hit.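 Method: cells in 96-well plates; compound added at one concentration; 48 h incubation; percent growth measured; values under 10 scored active.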 Unmarked numbers belong to inactive results. The source made the active and inactive calls.

Experiments:
Assay in all cases: NCI-60 one-dose screen, 48 h (100 = growth as untreated, 0 = no growth, -100 = all killed)
Details in all cases: 10 µM unless noted
[1] = test system: NCI-H23 lung
[2] = test system: NCI-H226 lung
[3] = test system: NCI-H322M lung
[4] = test system: HOP-62 NSCLC
[5] = test system: NCI-H460 lung
[6] = test system: HOP-92 NSCLC
[7] = test system: NCI-H522 lung
[8] = test system: A549/ATCC NSCLC
[9] = test system: 786-0 renal
[10] = test system: COLO 205 colon
[11] = test system: DU-145 prostate
[12] = test system: K-562 leukemia
[13] = test system: MALME-3M melanoma
[14] = test system: MDA-MB-231 breast
[15] = test system: RXF 393 renal
[16] = test system: SF-268 CNS
[17] = test system: SF-295 CNS
[18] = test system: SF-539 CNS
[19] = test system: UACC-257 melanoma
[20] = test system: M14 melanoma

Row | Compound | growth [1] [%] | growth [2] | growth [3] [%] | growth [4] [%] | growth [5] [%] | growth [6] [%] | growth [7] [%] | growth [8] [%] | growth [9] [%] | growth [10] | growth [11] [%] | growth [12] | growth [13] | growth [14] [%] | growth [15] [%] | growth [16] [%] | growth [17] [%] | growth [18] | growth [19] | growth [20] [%]
1 | CCCCNC(=S)Nc1ccc(OCc2nc3ccccc3[nH]2)cc1 | 70 | 102% | 80.7 | 69.5 | 69.7 | 96.2 | 36.2 | 49.7 | 62.3 | 95.6% | 58.9 | 28.6% | 77.5% | 65.2 | 99.5 | 44.2 | 53.7 | 56.2% | 83.5% | 55.1
2 | CC(=O)OC[C@@]1(C)C2CC[C@]3(C)C(CC=C4C5CC(C)(C)CC[C@]5(C(=O)Nc5ccc(C)cc5)CC[C@]43C)[C@@]2(C)C[C@@H](OC(C)=O)[C@@H]1OC(C)=O (stereo not given in full) | 49.3 | 50.6% | 72.8 | 44.4 | 13.5 | 55.8 | 48.9 | 41.4 | 57.1 | 48.8% | 49 | 21.6% | 60.6% | 66.1 | 82.2 | 57.4 | 31.2 | 43.1% | 23.9% | 51.9
3 | O=C1NC(=O)/C(=C/c2ccccc2OCc2cc3ccccc3nc2Cl)S1 | 68.8 | 75.4% | 79.4 | 33.6 | 91.9 | 56.8 | 79.1 | 76.9 | 78.2 | 117% | 90.5 | 84.6% | 82.8% | 64.2 | 72.8 | 58.7 | 72 | 70.8% | 89.4% | 120
4 | O=c1onc(-c2cc3ccccc3nc2Cl)n1-c1cccc2ccccc12 | 56.5 | 40.8% | 76.4 | 55.6 | 51.7 | 38.7 | 27.8 | 55.5 | 73.3 | 56.4% | 80.7 | 17.6% | 55.3% | 29.7 | 43.5 | 73.8 | 15.5 | 52.6% | 70.7% | 38.3
5 | S=c1c2ccccc2nc2n1CCc1c-2[nH]c2ccccc12 | 62 | 30.8% | 60.6 | 38.5 | 71.2 | 25.2 | 56.7 | 68.2 | 46.9 | 90.7% | 68.1 | 57.8% | 54.2% | 40.8 | 28.7 | 57.7 | 63.4 | 43.4% | 66.1% | 70.1
6 | Nc1cccc(SCc2cc3ccccc3[nH]c2=O)c1 | 73.5 | 69.8% | 73.3 | 42.7 | 20 | 74.6 | 43.6 | 33.2 | 47.3 | 29% | 58.7 | 9.64% (active) | 72% | 57.2 | 81.5 | 47.7 | 19.3 | 59.9% | 48.5% | 20.5
7 | CC(=O)Nc1cccc(-c2nc3cc(-c4ccc(O)cc4)ccc3n2C)c1 | 48.8 | 49.8% | 67.1 | 54.3 | 55.4 | 93.7 | 26.7 | 35.2 | 63.2 | 56.5% | 56.5 | 35.4% | -4.44% (active) | 49.1 | 81.3 | 42.8 | 26 | 57.2% | -3.29% (active) | 24.5
8 | NS(=O)(=O)c1ccc(N=Nc2c(O)n(CC(=O)Nc3ccccc3Cl)c3ccccc23)cc1 | 30 | -1.16% (active) | 29.2 | 17.6 | 14.5 | 33.7 | 51.8 | 18.5 | 11.9 | -19.1% (active) | 28.8 | 16.2% | 16% | 15.4 | 24.4 | 77.4 | 15.1 | -10% (active) | 53.2% | 23.8
